The record followed here is PubChem BioAssay (NCATS).

A short description of assay [1]: AP1 Signaling Pathway (AID 357; active = well fitted curve in either direction with a large enough effect, not every such curve was filed as active; also: % is scaled to controls: 0 for no effect and ±100 for the full control effect). The conditions noted are these: ME-180 AP-1-bla reporter, EGF-induced, beta-lactamase ratio, 5 h; at 17.2 µM (top of the series) unless noted. The procedure, abridged: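 Read-out was the 460nm/530nm emission ratio (excitation 405nm) after CCF4 loading for 2.5 hours at room temperature. Cells carried an AP-1-driven beta-lactamase reporter, were stimulated with EC50 EGF plus compound for 5 hours, and AC50 values came from titrations.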

Assay [2] can be described thus: Stat Signaling Pathway (AID 446; active = well fitted curve in either direction with a large enough effect, not every such curve was filed as active;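 also: ME-180 cervical cancer cells given 40 pM IL-6 alongside compound; SIE-controlled beta-lactamase reporter measured as 460/530 nm FRET emission ratio; % is scaled to controls: 0 for no effect and ±100 for the full control effect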). Conditions: ME-180 SIE beta-lactamase reporter, IL-6 stimulated, 5 h; at 17.2 µM (top of the series) unless noted. Summed up: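 Screening format detects activators and inhibitors alike: ME-180 SIE-bla cells stimulated at 40 pM IL-6 for 5 hrs with compound, then dual-emission beta-lactamase read at 405 nm excitation.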
Assay [3] has as its target Glucocorticoid receptor (Homo sapiens) (UniProt P04150). Description: GR-GFP Redistribution (AID 450;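 active = compounds whose dose series gives a full or clear partial fitted curve of increased nuclear translocation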; also: potency is read from the fitted curve at half-maximal effect).
The target of assay [4] is Guanine nucleotide-binding protein G(i) subunit alpha-1 (Homo sapiens) (UniProt P63096). Description: qHTS Assay for Inhibitors of RGS12 GoLoco Motif Activity (Green Fluorophore) (AID 879).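 Also: 0% = labeled peptide with Gαi1 and full inhibition = labeled peptide alone without protein; negative values mean loss of peptide binding seen as reduced polarization.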 The procedure, abridged: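 Fluorescence polarization assay: 50 nM Gαi1 with 10 nM FITC-labeled RGS12 GoLoco peptide in 10 mM Tris pH 7.5, 150 mM NaCl, 0.1 mM GDP, 0.05% NP40, 10 min at room temperature with compound.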
Chain of Guanine nucleotide-binding protein G(i) subunit alpha-1 (Homo sapiens) (P63096 whole entry, looked up): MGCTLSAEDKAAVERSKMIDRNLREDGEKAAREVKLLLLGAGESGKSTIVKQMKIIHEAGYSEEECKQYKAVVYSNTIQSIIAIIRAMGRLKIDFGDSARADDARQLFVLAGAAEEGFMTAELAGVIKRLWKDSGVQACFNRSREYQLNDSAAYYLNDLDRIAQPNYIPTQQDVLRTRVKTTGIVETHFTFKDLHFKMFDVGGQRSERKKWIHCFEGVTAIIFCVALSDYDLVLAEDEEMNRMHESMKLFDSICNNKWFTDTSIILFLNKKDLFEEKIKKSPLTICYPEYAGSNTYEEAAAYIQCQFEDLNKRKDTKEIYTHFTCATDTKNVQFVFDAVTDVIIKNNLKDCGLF

In assay [5] the target is Pyruvate kinase (Leishmania mexicana) (UniProt Q27686). Description: qHTS Validation Assay for Inhibitors of Leishmania Mexicana Pyruvate Kinase (AID 945).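 Also: 0% = DMSO only neutral control wells.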 Summed up: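 Eight-point qHTS titrations in triplicate, data normalized to DMSO neutral control. Reaction: 0.2 nM LmPYK E451W mutant, 0.5 mM PEP, 0.1 mM ADP, 7 mM MgCl2, pH 7.2, one hour at room temperature; luminescent ATP detection.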
Chain of Pyruvate kinase (Leishmania mexicana) (Q27686 2-499 E452W): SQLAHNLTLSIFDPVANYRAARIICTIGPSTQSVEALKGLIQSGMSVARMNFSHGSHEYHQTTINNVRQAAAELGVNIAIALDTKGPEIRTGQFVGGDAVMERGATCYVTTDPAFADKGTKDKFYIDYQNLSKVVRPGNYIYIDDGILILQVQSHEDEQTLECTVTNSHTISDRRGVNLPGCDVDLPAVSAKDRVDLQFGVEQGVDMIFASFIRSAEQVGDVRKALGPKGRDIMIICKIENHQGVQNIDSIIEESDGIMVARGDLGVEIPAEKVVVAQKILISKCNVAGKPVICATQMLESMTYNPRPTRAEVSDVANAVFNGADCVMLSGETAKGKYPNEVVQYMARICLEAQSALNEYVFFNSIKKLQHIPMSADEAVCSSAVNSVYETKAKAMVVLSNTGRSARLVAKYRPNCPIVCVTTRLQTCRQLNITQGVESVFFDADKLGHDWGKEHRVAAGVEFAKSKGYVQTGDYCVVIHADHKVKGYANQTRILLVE
(In qHTS, concentration-response curves come from the screen itself.)

The target in assay [6] is Pyruvate kinase PKM (Homo sapiens) (UniProt P14618). Description: qHTS Assay for Activators of Human Muscle Pyruvate Kinase (AID 954; active = well fitted curve in the direction sought with a large enough effect, not every such curve was filed as active;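 also: 0% = uninhibited enzyme and -100% = no enzyme or full thiadiazolimine inhibition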). The procedure, abridged:
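Reaction: 0.1 nM purified PKM2 with 0.5 mM phosphoenolpyruvate and 0.1 mM ADP, room temperature, 1 h. Readout: luciferase-based ATP luminescence after stop reagent. Activators judged against a 0.3 nM enzyme column.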

Assay [7] deals with Alpha-galactosidase A (Homo sapiens) (UniProt P06280). Description: Counterscreen for Glucocerebrosidase Inhibitors: qHTS Assay for Human alpha-Galactosidase at pH 4.5 (AID 992). Also: 0% is about no effect. The procedure, abridged: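 Concentration-response curves (0.7 nM to 77 uM final) were modeled with the Hill equation to give AC50. Reactions: 2 nM enzyme, 80 uM fluorogenic alpha-galactoside, pH 4.5 citric acid buffer, 20 min, room temperature.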
Chain of Alpha-galactosidase A (Homo sapiens) (P06280 whole entry, looked up): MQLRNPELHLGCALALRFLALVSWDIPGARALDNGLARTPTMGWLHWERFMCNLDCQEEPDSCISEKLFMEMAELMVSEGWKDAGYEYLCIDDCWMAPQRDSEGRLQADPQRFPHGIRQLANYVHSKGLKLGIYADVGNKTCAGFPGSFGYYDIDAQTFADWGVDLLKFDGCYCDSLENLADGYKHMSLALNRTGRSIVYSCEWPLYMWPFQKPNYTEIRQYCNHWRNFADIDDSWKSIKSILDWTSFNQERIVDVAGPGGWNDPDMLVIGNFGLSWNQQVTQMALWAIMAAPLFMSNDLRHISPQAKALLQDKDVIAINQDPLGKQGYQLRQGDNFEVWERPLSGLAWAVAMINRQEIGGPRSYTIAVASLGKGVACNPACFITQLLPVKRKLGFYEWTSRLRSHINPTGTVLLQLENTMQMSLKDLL
(In general: The purpose of a counterscreen is to sort out artefacts and off-target activity.)

For assay [8], the target named is alpha-glucosidase (Oryza sativa, rice) (UniProt Q653V4). Description: Counterscreen for Glucocerebrosidase Inhibitors: qHTS Assay for Rice alpha-Glucosidase at pH 5.0 (AID 997).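 Also: 0% = full activity with enzyme and -100% = basal without enzyme.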 Summed up: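 Rice alpha-glucosidase (4 nM final) with 400 uM 4-methylumbelliferyl-alpha-D-glucopyranoside in citrate buffer pH 5.0, 20 min at room temperature, stopped at pH 10; fluorescence 365/440 nm, compounds 0.7 nM–77 uM, AC50 from Hill fits.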

Assay [9] in a line: qHTS Assay for Identification of Small Molecule Agonists for Thrombopoietin (TPO) Signaling Pathway (AID 917). Also: % is scaled to controls: 0 for no effect and ±100 for the full control effect. Summed up: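 Luminescence from a Glycoprotein IIb promoter–driven luciferase reporter served as read-out in murine Ba/F3 cells carrying the human TPO receptor. Cells, deprived of IL-3 overnight, received compounds with 26 pM TPO and were incubated 24 hrs at 37 C.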
Assay [10] addresses Muscarinic acetylcholine receptor M1 (Rattus norvegicus) (UniProt P08482). Description: qHTS Assay for Antagonists of Acetylcholine Muscarinic M1 Receptor: Measurement of IP-One Response (AID 944). Also: nearly all actives have a fitted effect of over 75% in size. The procedure, abridged: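 CHO cells stably expressing rat M1, pretreated 10 min with compound, then stimulated 30 min with carbachol at EC80 (200 nM) in LiCl-containing buffer pH 7.4; IP1 accumulation read by HTRF competition (665/620 nm).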

In assay [11] the target is Cytochrome P450 3A4 (Homo sapiens) (UniProt P08684). Description: qHTS Assay for Activators of Cytochrome P450 3A4 (AID 885). Also: nearly all actives have a fitted effect of over 65% in size. The procedure, abridged: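 Steps: enzyme/substrate mix dispensed; compound added, 10 min RT; NADPH regeneration solution added, 60 min RT; luciferin detection buffer stops reaction; 20 min later luminescence measured.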
Chain of Cytochrome P450 3A4 (Homo sapiens) (P08684 whole entry, looked up): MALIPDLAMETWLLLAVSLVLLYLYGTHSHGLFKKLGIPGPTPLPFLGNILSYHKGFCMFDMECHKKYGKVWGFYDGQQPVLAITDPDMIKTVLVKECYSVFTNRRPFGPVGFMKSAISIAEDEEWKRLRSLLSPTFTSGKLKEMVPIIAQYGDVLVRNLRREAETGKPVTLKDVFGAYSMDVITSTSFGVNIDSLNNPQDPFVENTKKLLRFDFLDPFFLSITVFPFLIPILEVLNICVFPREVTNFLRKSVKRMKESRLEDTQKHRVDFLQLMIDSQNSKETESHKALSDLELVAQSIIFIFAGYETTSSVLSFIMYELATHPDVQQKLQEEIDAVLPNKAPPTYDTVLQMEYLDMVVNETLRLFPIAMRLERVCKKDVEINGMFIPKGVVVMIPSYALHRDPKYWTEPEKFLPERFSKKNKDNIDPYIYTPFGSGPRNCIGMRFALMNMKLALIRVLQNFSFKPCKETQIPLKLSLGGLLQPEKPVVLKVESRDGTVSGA
Assay [12] deals with Cytochrome P450 2D6 (Homo sapiens) (UniProt P10635). Description: qHTS Assay for Inhibitors and Substrates of Cytochrome P450 2D6 (AID 891).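 Also: luciferin methyl ether substrate demethylated by CYP2D6 with NADPH regeneration; % is scaled to controls: 0 for no effect and ±100 for the full control effect; nearly all actives have a fitted effect of over 60% in size.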 Summed up: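 Human CYP2D6 (5 nM) with 30 uM Luciferin-ME EGE (at Km) in 100 mM KPO4, compound preincubated 10 min, then NADPH regeneration system for 60 min at room temperature. Luciferin read by luminescence; normalized to 1.43 uM quinidine.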

Assay [13] has as its target Cytochrome P450 2C19 (Homo sapiens) (UniProt P33261). Description: qHTS Assay for Inhibitors and Substrates of Cytochrome P450 2C19 (AID 899). Also: potency is read from the fitted curve at half-maximal effect; nearly all actives have a fitted effect of over 60% in size. The procedure, abridged:
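5 nM human CYP2C19 with 10uM Luciferin-H EGE (at KM) in 50mM KPO4, compound preincubated 10 min at 37C, then NADPH regeneration for 60 min at 37C. Luciferin read by luminescence after detection reagent; normalized to 57uM ketoconazole as full inhibition.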

A short description of assay [14]: Confirmation and Secondary Assay for Modulators of Hemoglobin Beta Chain Splicing at IVS2 705 locus (AID 930).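 Also: HeLa cells stably expressing the EGFP-705 splicing reporter; GFP fluorescence per well restored by corrected splicing of the IVS2-705 intron in EGFP; % of control where 0% means no effect.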 The procedure, abridged: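 HeLa cells stably carrying EGFP interrupted by mutant beta-globin intron 2 (IVS2-705) treated 2 days at 37C with compound; 500 nM antisense PNA as control. Correct splicing read as total peak GFP intensity per well by laser-scanning cytometry.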

In assay [15] the target is Tyrosyl-DNA phosphodiesterase 1 (Homo sapiens) (UniProt Q9NUW8). Description: Confirmation Assay for Inhibitors of Tyrosyl-DNA Phosphodiesterase (TDP1) (AID 489007). Also: potency is read from the fitted curve at half-maximal effect; nearly all actives have a fitted effect of over 40% in size. Conditions: recombinant human TDP1 enzymatic activity, dose-response. The procedure, abridged:
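Recombinant human Tdp1 (1 nM final), expressed in E. coli, preincubated 15 min with compound. Then 15 nM 5'-biotin/3'-phosphotyrosine-FITC DNA substrate added for 5 min at room temperature. AlphaScreen beads (10 ug/ml) added for 10 min; cleavage gives signal loss.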

For assay [16], the target named is Tumor susceptibility gene 101 protein (Homo sapiens) (UniProt Q99816). Description: qHTS Assay for Iinhibitors of HIV-1 Budding by Blocking the Interaction of PTAP/TSG101: Hit Validation (AID 651600). Also: potency is read from the fitted curve at half-maximal effect; nearly all actives have a fitted effect of over 70% in size. The procedure, abridged: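 Compounds are added to the Tsg101 binding domain (10 uM final) in pH 7.5 HEPES buffer. FITC-PTAP peptide follows at 50 nM final. After 20 min at r.t., polarized FITC emission is measured.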

The nature of assay [17]: qHTS for Inhibitors of the vitamin D receptor (VDR): Hit Validation using a Texas Red Assay (AID 602201). Also: potency is read from the fitted curve at half-maximal effect. Conditions: VDR coregulator binding, Texas Red fluorescence polarization; agonist-bound VDR ligand-binding domain. Summed up: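 Fluorescence polarization with 1.5 uM VDR-LBD, LG19078 and 7 nM Texas Red (final). After 2 hours at ambient temperature, read at Ex 595 nm/Em 615 nm.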

Values without a mark were called inactive. Records with an inconclusive call do not appear. Activity calls are given as the source filed them. Unless noted, calls follow the shape of the dose curve; as a rule, active = well fitted curve in the direction sought with a large enough effect; inconclusive = small, poorly fitted or top-dose-only effect, or another doubt; inactive = no such curve, though single readings can be large; an effect the other way counts as inactive or inconclusive. Bounds are passed on as bounds.

Chain of Pyruvate kinase PKM (Homo sapiens) (P14618 whole entry, looked up): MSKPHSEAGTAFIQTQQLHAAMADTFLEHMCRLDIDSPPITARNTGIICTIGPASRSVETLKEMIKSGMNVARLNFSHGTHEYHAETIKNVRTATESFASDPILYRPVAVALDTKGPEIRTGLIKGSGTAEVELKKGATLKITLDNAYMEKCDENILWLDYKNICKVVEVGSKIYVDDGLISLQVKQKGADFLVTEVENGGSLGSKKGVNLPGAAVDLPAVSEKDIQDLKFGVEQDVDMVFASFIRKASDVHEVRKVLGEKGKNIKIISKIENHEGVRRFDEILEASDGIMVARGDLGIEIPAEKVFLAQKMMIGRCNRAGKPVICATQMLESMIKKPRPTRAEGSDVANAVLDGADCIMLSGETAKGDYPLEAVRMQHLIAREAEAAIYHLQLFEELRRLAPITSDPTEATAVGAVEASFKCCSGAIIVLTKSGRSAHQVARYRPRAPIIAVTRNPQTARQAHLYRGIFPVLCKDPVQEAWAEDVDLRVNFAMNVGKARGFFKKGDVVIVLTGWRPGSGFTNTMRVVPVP
Chain of Glucocorticoid receptor (Homo sapiens) (P04150 whole entry, looked up): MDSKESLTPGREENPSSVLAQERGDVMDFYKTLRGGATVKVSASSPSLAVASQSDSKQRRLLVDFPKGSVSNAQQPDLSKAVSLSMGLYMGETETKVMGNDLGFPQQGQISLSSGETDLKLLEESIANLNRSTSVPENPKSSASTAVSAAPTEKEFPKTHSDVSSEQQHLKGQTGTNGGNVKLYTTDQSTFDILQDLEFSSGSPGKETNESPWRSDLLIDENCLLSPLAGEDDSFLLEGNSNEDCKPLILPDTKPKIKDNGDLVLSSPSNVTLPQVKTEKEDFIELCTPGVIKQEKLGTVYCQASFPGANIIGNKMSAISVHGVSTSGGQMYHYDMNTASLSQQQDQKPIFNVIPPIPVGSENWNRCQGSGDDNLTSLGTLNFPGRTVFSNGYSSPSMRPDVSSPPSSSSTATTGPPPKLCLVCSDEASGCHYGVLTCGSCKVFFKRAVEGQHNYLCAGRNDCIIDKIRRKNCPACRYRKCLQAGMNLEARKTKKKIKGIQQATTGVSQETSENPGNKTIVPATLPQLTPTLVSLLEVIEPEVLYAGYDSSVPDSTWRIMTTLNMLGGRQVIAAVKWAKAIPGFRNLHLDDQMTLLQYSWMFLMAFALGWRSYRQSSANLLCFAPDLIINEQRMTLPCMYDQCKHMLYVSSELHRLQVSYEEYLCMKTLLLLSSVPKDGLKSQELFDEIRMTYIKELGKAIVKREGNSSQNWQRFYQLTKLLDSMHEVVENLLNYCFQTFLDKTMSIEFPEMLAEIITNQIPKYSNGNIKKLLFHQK
Chain of Tyrosyl-DNA phosphodiesterase 1 (Homo sapiens) (Q9NUW8 whole entry, looked up): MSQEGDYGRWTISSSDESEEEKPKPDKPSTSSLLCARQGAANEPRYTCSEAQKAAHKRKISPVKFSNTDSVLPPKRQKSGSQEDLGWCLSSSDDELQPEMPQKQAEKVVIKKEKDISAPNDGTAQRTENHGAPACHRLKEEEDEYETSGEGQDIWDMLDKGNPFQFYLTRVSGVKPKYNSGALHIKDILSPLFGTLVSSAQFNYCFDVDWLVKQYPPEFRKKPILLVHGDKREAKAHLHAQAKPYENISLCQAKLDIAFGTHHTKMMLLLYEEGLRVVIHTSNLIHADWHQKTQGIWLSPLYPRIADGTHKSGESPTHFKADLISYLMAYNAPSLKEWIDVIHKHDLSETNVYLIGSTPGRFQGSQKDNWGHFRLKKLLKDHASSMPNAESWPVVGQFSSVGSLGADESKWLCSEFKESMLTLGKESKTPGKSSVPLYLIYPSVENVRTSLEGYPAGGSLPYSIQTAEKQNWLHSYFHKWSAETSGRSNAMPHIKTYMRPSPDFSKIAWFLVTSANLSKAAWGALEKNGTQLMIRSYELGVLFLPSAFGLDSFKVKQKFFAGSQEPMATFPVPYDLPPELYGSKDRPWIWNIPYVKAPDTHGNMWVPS
Chain of Muscarinic acetylcholine receptor M1 (Rattus norvegicus) (P08482 whole entry, looked up): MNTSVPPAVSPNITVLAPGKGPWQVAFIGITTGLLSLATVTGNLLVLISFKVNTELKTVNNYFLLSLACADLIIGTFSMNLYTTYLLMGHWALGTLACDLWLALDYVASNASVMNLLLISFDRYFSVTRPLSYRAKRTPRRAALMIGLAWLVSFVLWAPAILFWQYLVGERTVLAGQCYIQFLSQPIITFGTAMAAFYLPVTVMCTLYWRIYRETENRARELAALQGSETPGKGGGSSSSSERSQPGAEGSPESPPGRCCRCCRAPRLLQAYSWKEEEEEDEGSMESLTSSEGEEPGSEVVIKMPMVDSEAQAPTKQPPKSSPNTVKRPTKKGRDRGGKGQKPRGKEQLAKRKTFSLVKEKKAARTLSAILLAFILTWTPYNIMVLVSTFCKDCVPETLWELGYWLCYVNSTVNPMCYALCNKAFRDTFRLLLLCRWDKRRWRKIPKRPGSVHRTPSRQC
Chain of Cytochrome P450 2C19 (Homo sapiens) (P33261 whole entry, looked up): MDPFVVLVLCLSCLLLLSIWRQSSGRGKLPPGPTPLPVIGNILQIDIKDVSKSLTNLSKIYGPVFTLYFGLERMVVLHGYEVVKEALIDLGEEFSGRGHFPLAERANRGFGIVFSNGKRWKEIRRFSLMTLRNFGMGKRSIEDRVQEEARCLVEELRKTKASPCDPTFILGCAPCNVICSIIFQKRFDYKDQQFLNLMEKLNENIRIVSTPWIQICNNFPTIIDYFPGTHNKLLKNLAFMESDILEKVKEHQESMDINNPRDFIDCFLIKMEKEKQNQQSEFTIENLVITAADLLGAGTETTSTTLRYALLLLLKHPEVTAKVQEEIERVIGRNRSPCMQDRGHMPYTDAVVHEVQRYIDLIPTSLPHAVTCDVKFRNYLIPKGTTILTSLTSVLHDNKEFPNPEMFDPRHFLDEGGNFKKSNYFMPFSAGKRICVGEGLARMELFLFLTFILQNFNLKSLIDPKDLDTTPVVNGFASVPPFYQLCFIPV

Regarding `CCc1cc(=O)oc2c(CN3CCN(C)CC3)c(O)c(Cl)cc12`, in assay [1], the activity change, negative = inhibition was 12.5%. For the same compound, in assay [2], the activity, negative = inhibition was 2.51%. Moreover, the Potency in assay [3] is above 20.6 µM.
Consider `CCOC(=O)C1=C(C)NC(C)=C(C(=O)OC)[C@H]1c1cccc(Cl)c1Cl`, for which the compound was classed as inactive in assay [4], in assay [6], in [7] and in assay [8]. For the same compound, the Potency result in assay [5] was “inactive”.
Turning to `NC[C@@H]1O[C@@H](O[C@H]2[C@@H](O)[C@H](O[C@@H]3[C@H](O)[C@H](N)C[C@H](N)[C@H]3O[C@@H]3O[C@@H](CO)[C@H](O)[C@H](O)[C@@H]3N)O[C@H]2CO)[C@H](N)[C@H](O)[C@@H]1O`, the compound was classed as inactive in assay [4], in [6], in [7] and in assay [8]. Moreover, the Potency entry in assay [9], in assay [10] and in assay [5] was “inactive” each time.
For the compound `CC[C@H](c1ccccc1)c1cc(C(C)(C)C)cc(C(C)(C)C)c1O`, the activity change, positive = activation in [11] is -33% [at 11.4 µM].
Turning to `Clc1ccc([C@@H](c2ccccc2Cl)C(Cl)Cl)cc1`, the Potency entry in assay [12] is “inactive”. The Potency in assay [13] is 0.631 µM (active).
As to `Cc1cccc(CNc2ccnc(-c3ccc(N(C)C)cc3)n2)c1`, the Potency entry in assay [14] was “inactive”.
On to `O=C1c2ccccc2-c2onc3ccc(NCc4ccco4)c1c23`, for which the Potency in assay [15] was 7.08 µM (active); in assay [16], 1.63 µM (active).
Turning to `CC(C)Oc1ccc(C(=O)CCN2CCCCC2)cc1`, in [17], the Potency was 3.98 µM (active).
